# According to PubChem BioAssay:
# For some of these results: Potency and affinity values are given separately. This is one part of the list. Where a call stands in place of a potency, no number is given. Activity calls are given as the source filed them.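 The calls were made as follows, unless noted: active = compound raising the membrane signal above positive-control mean plus 3 SD in both repeats, and a primary screen hit; inactive = the rest.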
# Columns and labels:
# [1] = tested on: TRPC4 beta (transient receptor potential cation channel C4), mouse; assay: activators of mouse TRPC4 channel, confirmation, cell-based, Fluo4 calcium, HEK293 TRPC4beta/mu-opioid, duplicates, 10 µM (AID 2426;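 active = fluorescence ratio normalized to control raised more than 50% in primary screen plus both repeat runs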); conditions: Fluo4 calcium fluorescence, at 10 µM; active compounds read high
# [2] = tested on: transient receptor potential cation channel C4 beta (TRPC4), mouse; assay: activators of mouse TRPC4 channel, confirmation, cell-based, second round, Fluo4, HEK293 TRPC4beta/mu-opioid, 1 µM (AID 2461;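 active = primary screen active and over 50% activation in each of two duplicate runs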); conditions: Fluo4 calcium fluorescence, at 1 µM; active compounds read high
# [3] = tested on: TRPC4 (transient receptor potential cation channel C4 beta), mouse; assay: positive allosteric modulators of mouse TRPC4, confirmation, cell-based, second round, Fluo-4, HEK293 TRPC4beta/mu-opioid, 1 µM (AID 2554;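 active = primary screen hit whose fluorescence ratio, in both repeats, exceeds the weak agonist control mean by 3 SD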); conditions: DAMGO EC20, Fluo-4 calcium flux, at 1 µM; active compounds read high
# [4] = tested on: TRPC4 beta (transient receptor potential cation channel C4), mouse; assay: positive allosteric modulators of mouse TRPC4, confirmation, cell-based, Fluo-4, HEK293 TRPC4beta/mu-opioid (AID 2555;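 active = primary screen hit whose calcium fluorescence ratio, in both repeats, exceeds the weak agonist control mean by 3 SD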); conditions: DAMGO EC20, Fluo-4 calcium flux, at 10 µM; active compounds read high
# [5] = biological target: Short transient receptor potential channel 4 (Mus musculus) (UniProt Q9QUQ5); assay: inhibitors of mouse TRPC4 channel, confirmation, cell-based, Fluo4, HEK293 TRPC4beta/mu-opioid (AID 2636;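 active = calcium signal cut by more than 3 SD below the full-agonist control yet still positive, in both repeats and the earlier primary screen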); conditions: DAMGO, Fluo4 calcium flux, at 10 µM; active compounds read high
# [6] = biological target: Short transient receptor potential channel 4 (Mus musculus) (UniProt Q9QUQ5); assay: inhibitors of mouse TRPC4 channel, confirmation, cell-based, second round, Fluo4, HEK293 TRPC4beta/mu-opioid, 1 µM (AID 2637;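 active = calcium signal ratio cut to more than 3 SD under the fully stimulated control mean yet still positive, in both repeats and the primary screen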); conditions: Fluo4 calcium flux, DAMGO, at 1 µM; active compounds read high
# [7] = biological target: Short transient receptor potential channel 4 (Mus musculus) (UniProt Q9QUQ5); assay: mouse TRPC4 channel activators, dose response, cell-based, HEK293 TRPC4/mu-opioid, Fluo-4 calcium (AID 434937;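 active = primary screen activator hit with a dose response curve and TRPC4 channel activation at any tested dose; inactive = no activation, no dose response, or not a primary hit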)
# [8] = biological target: Short transient receptor potential channel 4 (Mus musculus) (UniProt Q9QUQ5); assay: TRPC4 positive allosteric modulators, dose response, cell-based, HEK293 TRPC4/mu-opioid, Fluo-4 calcium, EC20 DAMGO (AID 434941;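 active = earlier screen potentiator hit that boosts the TRPC4 ion channel at some dose, with a dose response; inactive = no potentiation, no dose response, or not a prior hit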;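 also: calcium entry triggered by an EC20 dose of DAMGO at the co-expressed mu-opioid receptor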)
# [9] = biological target: Short transient receptor potential channel 4 (Mus musculus) (UniProt Q9QUQ5); assay: mouse TRPC4 channel inhibitors, dose response, cell-based, HEK293 TRPC4/mu-opioid, Fluo-4 calcium (AID 434942;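 active = primary screen inhibitor hit that blocks the TRPC4 channel at some tested dose, yielding a dose curve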)
# [10] = biological target: Short transient receptor potential channel 6 (Mus musculus) (UniProt Q61143); assay: inhibition of mouse TRPC6 channel, confirmation, selectivity assay for TRPC4 inhibitor project, cell-based, HEK293, membrane potential dye, duplicate (AID 434948;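 active = active in primary screen and both duplicates, each dropping signal beyond three positive-control SD with fluorescence still positive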); conditions: HEK293 TRPC6, membrane potential dye fluorescence, at 10 µM; inhibition: active compounds read high, stimulated with maximal-effect acetylcholine unless noted; outcome: stimulated with maximal-effect acetylcholine unless noted
# [11] = biological target: Short transient receptor potential channel 6 (Mus musculus) (UniProt Q61143); assay: activation of mouse TRPC6 channel, confirmation, selectivity assay for TRPC4 activator project, cell-based, HEK293, membrane potential dye, duplicate (AID 434950;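 active = membrane potential signal rise above negative control mean plus 3 SD in both duplicates, also active in the earlier TRPC4 screen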); conditions: HEK293 TRPC6, membrane potential fluorescence, at 10 µM; active compounds read high
# [12] = biological target: Short transient receptor potential channel 6 (Mus musculus) (UniProt Q61143); assay: TRPC6 potentiation by TRPC4 potentiator hits, confirmation, selectivity assay for TRPC4 potentiator project, HEK293 cells, membrane potential dye, duplicate (AID 434952); conditions: HEK293 TRPC6, membrane potential dye fluorescence, at 10 µM; maximal acetylcholine added after compound unless noted
# [13] = biological target: Short transient receptor potential channel 4 (Mus musculus) (UniProt Q9QUQ5); assay: calcium flux activators in TRPC4/5HT1a cells, counter-screen for TRPC4 activator project, cell-based, second counter screen, HEK293 TRPC4/5HT1a, Fluo-4 (AID 434977;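 active = calcium signal rise above buffer-control mean plus 5 SD in both duplicates, and also a hit in the primary screen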); conditions: Fluo-4 calcium flux, at 10 µM; active compounds read high
# [14] = calcium flux inhibitors in TRPC4/5HT1a cells, confirmation, counter-screen for TRPC4 inhibitor project, cell-based, second counter screen, HEK293 TRPC4/5HT1a, Fluo-4 (AID 434978;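 active = primary screen active whose calcium signal fell more than 3 SD beyond the full-serotonin control mean in both duplicate plates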;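 as to outcome: serotonin given first at submaximal then at maximal dose after compound preincubation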); conditions: Fluo-4 calcium flux, at 10 µM; inhibition: active compounds read high, serotonin added to trigger calcium flux unless noted; outcome: serotonin added to trigger calcium flux unless noted
# [15] = tested on: TRPC4 (mouse), co-expressed with 5HT1a in HEK293; assay: calcium flux potentiators in TRPC4/5HT1a cells, confirmation, counter-screen for TRPC4 potentiator project, cell-based, second counter screen, HEK293 TRPC4/5HT1a, Fluo-4 (AID 434979;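 active = signal rise over 3 SD above mean of control wells given weak agonist, in both repeats and first screen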); conditions: Fluo-4 calcium flux, at 10 µM; outcome: serotonin added at its EC20 dose unless noted; potentiation: active compounds read high, serotonin added at its EC20 dose unless noted
# [16] = calcium flux activation in mu-opioid HEK293 cells, confirmation, counter-screen for TRPC4 activator project, cell-based, HEK293 mu-opioid receptor line (AID 449723;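 active = hit in primary screen, with calcium signal over 5 SD above buffer well mean in both duplicates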;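 also: counter screen cells carry the mu-opioid receptor alone and lack TRPC4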); conditions: Fluo-4 calcium fluorescence, at 10 µM; active compounds read high
# [17] = calcium flux enhancement in mu-opioid HEK293 cells, confirmation, counter-screen for TRPC4 allosteric potentiator project, cell-based, HEK293 mu-opioid receptor line (AID 449724;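 active = calcium signal rise more than 3 SD above the low-dose agonist control mean, in both duplicate plates and the primary screen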); conditions: Fluo-4 calcium flux, at 10 µM; compound added before EC20 DAMGO stimulus unless noted
# [18] = biological target: Inward rectifier potassium channel 2 (Mus musculus) (UniProt P35561); assay: mouse Kir2.1 channel blockers, retest, confirmation, cell-based, FluxOR thallium flux, duplicate (AID 2032;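 active = Primary-screen hit whose thallium flux fell at least 3 control SD below untreated wells in both duplicates, with normal baseline fluorescence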); conditions: Kir2.1-expressing cells, FluxOR thallium flux fluorescence, at 10 µM; active compounds read low
# [19] = nonspecific thallium flux effects in parental HEK293 cells, confirmation, counter-screen for Kir2.1 inhibitor project, cell-based, FluxOR thallium flux, duplicate, single concentration (AID 2105;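 active = dye signal at least 3 control SD above or below untreated wells in both duplicates, raw fluorescence within 3, either direction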); conditions: FluxOR thallium flux fluorescence, at 10 µM; 0% = unstimulated blank wells
# Chain of Short transient receptor potential channel 6 (Mus musculus) (Q61143 whole entry, looked up): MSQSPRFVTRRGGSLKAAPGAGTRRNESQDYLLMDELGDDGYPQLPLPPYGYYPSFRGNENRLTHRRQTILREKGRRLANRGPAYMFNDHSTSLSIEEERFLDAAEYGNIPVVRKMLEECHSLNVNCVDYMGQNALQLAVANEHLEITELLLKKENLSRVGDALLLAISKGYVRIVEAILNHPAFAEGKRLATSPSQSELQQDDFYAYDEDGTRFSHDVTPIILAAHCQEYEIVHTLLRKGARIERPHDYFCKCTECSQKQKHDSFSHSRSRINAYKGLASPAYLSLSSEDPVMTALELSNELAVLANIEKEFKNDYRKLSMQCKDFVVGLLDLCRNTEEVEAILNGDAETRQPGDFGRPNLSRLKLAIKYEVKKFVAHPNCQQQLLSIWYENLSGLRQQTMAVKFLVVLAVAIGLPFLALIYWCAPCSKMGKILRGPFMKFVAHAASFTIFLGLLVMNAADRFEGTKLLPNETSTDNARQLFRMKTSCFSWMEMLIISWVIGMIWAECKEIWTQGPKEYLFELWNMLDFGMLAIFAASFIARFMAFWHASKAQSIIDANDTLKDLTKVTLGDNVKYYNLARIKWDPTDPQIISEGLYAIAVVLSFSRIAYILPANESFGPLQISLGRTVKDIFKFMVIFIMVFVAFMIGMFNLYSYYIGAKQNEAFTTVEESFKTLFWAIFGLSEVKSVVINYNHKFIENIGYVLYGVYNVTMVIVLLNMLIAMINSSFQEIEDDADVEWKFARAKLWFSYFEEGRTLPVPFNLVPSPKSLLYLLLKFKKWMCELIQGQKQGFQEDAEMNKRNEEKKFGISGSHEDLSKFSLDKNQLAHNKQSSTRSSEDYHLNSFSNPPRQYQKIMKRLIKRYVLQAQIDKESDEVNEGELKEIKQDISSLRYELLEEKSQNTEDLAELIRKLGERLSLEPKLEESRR
# Chain of Short transient receptor potential channel 4 (Mus musculus) (Q9QUQ5 whole entry, looked up): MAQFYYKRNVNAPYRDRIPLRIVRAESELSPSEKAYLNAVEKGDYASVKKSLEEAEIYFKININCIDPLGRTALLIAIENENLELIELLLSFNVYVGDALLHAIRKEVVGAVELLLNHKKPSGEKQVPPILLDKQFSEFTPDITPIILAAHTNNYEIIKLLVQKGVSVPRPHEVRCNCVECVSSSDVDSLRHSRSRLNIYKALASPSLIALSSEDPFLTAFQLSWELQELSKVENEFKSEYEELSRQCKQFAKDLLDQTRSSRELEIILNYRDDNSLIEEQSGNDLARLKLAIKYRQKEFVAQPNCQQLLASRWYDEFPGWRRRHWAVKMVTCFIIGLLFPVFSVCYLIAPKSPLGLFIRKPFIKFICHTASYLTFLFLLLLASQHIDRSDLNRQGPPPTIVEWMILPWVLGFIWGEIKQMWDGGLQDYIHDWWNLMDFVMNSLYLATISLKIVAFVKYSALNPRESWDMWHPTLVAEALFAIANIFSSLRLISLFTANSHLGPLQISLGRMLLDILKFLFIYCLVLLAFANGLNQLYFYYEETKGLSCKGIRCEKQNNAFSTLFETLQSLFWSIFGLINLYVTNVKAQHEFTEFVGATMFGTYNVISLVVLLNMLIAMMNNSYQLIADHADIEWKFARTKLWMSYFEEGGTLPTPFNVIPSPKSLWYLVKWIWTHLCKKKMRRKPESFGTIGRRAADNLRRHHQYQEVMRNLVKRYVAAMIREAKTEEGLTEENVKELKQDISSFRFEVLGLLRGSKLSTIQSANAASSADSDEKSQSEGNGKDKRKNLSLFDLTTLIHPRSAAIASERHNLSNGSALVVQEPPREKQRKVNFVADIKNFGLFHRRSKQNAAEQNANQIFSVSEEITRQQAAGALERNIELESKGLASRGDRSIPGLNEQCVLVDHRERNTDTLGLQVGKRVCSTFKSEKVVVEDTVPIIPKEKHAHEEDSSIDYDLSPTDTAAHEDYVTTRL
# Chain of Inward rectifier potassium channel 2 (Mus musculus) (P35561 whole entry, looked up): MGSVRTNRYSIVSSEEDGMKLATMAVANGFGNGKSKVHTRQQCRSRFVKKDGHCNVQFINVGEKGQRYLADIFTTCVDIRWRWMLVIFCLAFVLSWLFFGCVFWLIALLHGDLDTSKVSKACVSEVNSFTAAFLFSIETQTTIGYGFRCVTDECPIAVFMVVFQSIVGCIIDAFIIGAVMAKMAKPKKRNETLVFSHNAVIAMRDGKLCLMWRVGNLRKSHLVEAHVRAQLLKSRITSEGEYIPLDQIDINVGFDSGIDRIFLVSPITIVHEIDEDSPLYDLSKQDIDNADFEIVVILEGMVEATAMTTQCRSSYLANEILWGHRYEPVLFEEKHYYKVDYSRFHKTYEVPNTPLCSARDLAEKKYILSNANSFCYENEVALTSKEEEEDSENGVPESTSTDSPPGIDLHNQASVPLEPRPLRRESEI
smiles,measurement,setting,value
CC(Cc1ccccc1Sc1ccccc1)N(C)C (configuration not stated),outcome,[1],inactive
same,outcome,[2],inactive
same,outcome,[3],inactive
same,outcome,[4],inactive
same,outcome,[5],inactive
same,outcome,[6],inactive
same,outcome,[7],inactive
same,outcome,[8],inactive
same,outcome,[9],inactive
same,outcome,[10],inactive
same,outcome,[11],inactive
same,outcome,[12],inactive
same,outcome,[13],inactive
same,outcome,[14],inactive
same,outcome,[15],inactive
same,outcome,[16],inactive
same,outcome,[17],inactive
Oc1c(Br)cc(Br)cc1CN1CCN(Cc2ccccc2)CC1,outcome,[1],inactive
same,outcome,[2],inactive
same,outcome,[3],inactive
same,potentiation,[4],44% (active)
same,outcome,[5],inactive
same,outcome,[6],inactive
same,outcome,[7],inactive
same,outcome,[8],inactive
same,outcome,[9],inactive
same,outcome,[10],inactive [setting not given]
same,outcome,[11],inactive
same,outcome,[12],inactive [setting not given]
same,outcome,[13],inactive
same,outcome,[14],inactive [setting not given]
same,potentiation,[15],20.2% [active compounds read high] (active)
same,outcome,[16],inactive
same,outcome,[17],inactive [setting not given]
CCc1ccc(OCCCN=C(C)c2c(O)n(C)c(=O)n(C)c2=O)cc1,outcome,[1],inactive
same,outcome,[2],inactive
same,outcome,[3],inactive
same,outcome,[4],inactive
same,outcome,[5],inactive
same,outcome,[6],inactive
same,outcome,[7],inactive
same,outcome,[8],inactive
same,outcome,[9],inactive
same,outcome,[10],inactive [setting not given]
same,outcome,[11],inactive
same,outcome,[12],inactive [setting not given]
same,outcome,[13],inactive
same,outcome,[14],inactive [setting not given]
same,potentiation,[15],13.7% [active compounds read high] (active)
same,outcome,[16],inactive
same,outcome,[17],inactive [setting not given]
Clc1ccc(OCC#CCN2CCCC2)cc1,outcome,[1],inactive
same,outcome,[2],inactive
same,potentiation,[3],30% (active)
same,outcome,[4],inactive
same,outcome,[5],inactive
same,outcome,[6],inactive
same,outcome,[7],inactive
same,outcome,[8],inactive
same,outcome,[9],inactive
same,outcome,[10],inactive
same,outcome,[11],inactive
same,outcome,[12],inactive
same,outcome,[13],inactive
same,outcome,[14],inactive
same,potentiation,[15],26% (active)
same,outcome,[16],inactive
same,outcome,[17],inactive
c1ccc(C2NCc3ccccc3-n3cccc32)cc1 (configuration not stated),"Tl flux remaining, % of negative control (active compounds read low)",[18],52% (active)
same,outcome,[19],inactive
O=[N+]([O-])c1ccc(N2CCNCC2)cc1N1CCCCCC1,outcome,[1],inactive
same,outcome,[2],inactive
same,outcome,[3],inactive
same,outcome,[4],inactive
same,outcome,[5],inactive
same,outcome,[6],inactive
same,outcome,[7],inactive
same,outcome,[8],inactive
same,outcome,[9],inactive
same,outcome,[10],inactive
same,outcome,[11],inactive
same,outcome,[12],inactive
same,outcome,[13],inactive
same,outcome,[14],inactive
same,potentiation,[15],13.3% (active)
same,outcome,[16],inactive
same,outcome,[17],inactive
Cc1ccc(CN2C3CCCC2CC(NC(=S)NCc2ccccc2)C3)cc1 (configuration not stated),outcome,[1],inactive
same,outcome,[2],inactive
same,outcome,[3],inactive
same,outcome,[4],inactive
same,inhibition,[5],88% (active)
same,outcome,[6],inactive
same,outcome,[7],inactive
same,outcome,[8],inactive
same,outcome,[10],inactive
same,outcome,[11],inactive
same,outcome,[12],inactive
same,outcome,[13],inactive
same,inhibition,[14],36.3% (active)
same,outcome,[15],inactive
same,outcome,[16],inactive
same,outcome,[17],inactive
CCN(CC)CC(=O)Nc1ccc(Cl)cc1C(=O)c1ccccc1,outcome,[1],inactive
same,outcome,[2],inactive
same,outcome,[3],inactive
same,outcome,[4],inactive
same,inhibition,[5],89% (active)
same,outcome,[6],inactive
same,outcome,[7],inactive
same,outcome,[8],inactive
same,outcome,[10],inactive
same,outcome,[11],inactive
same,outcome,[12],inactive
same,outcome,[13],inactive
same,inhibition,[14],33.6% (active)
same,outcome,[15],inactive
same,outcome,[16],inactive
same,outcome,[17],inactive
Cc1ccc(C2CN(C)CC2C(=O)c2ccc(F)cc2)cc1 (configuration not stated),outcome,[1],inactive
same,outcome,[2],inactive
same,outcome,[3],inactive
same,outcome,[4],inactive
same,inhibition,[5],87% (active)
same,inhibition,[6],42% (active)
same,outcome,[7],inactive
same,outcome,[8],inactive
same,outcome,[10],inactive
same,outcome,[11],inactive
same,outcome,[12],inactive
same,outcome,[13],inactive
same,inhibition,[14],38% (active)
same,outcome,[15],inactive
same,outcome,[16],inactive
same,outcome,[17],inactive
CC(C)CN(CC(C)C)c1ccc(C=C2C(=O)NC(=S)NC2=O)cc1[N+](=O)[O-],outcome,[1],inactive
same,outcome,[2],inactive
same,outcome,[3],inactive
same,outcome,[4],inactive
same,inhibition,[5],98% (active)
same,inhibition,[6],52% (active)
same,outcome,[7],inactive
same,outcome,[8],inactive
same,outcome,[10],inactive [setting not given]
same,outcome,[11],inactive
same,outcome,[12],inactive [setting not given]
same,outcome,[13],inactive
same,inhibition,[14],8.19% [active compounds read high] (active)
same,outcome,[15],inactive [setting not given]
same,outcome,[16],inactive
same,outcome,[17],inactive [setting not given]
CCN(CC)c1ccc([N+](=O)[O-])c2cccnc12,outcome,[1],inactive
same,outcome,[2],inactive
same,outcome,[3],inactive
same,outcome,[4],inactive
same,inhibition,[5],93% (active)
same,outcome,[6],inactive
same,outcome,[7],inactive
same,outcome,[8],inactive
same,outcome,[10],inactive
same,outcome,[11],inactive
same,outcome,[12],inactive
same,outcome,[13],inactive
same,inhibition,[14],28% (active)
same,outcome,[15],inactive
same,outcome,[16],inactive
same,outcome,[17],inactive
COc1ccc(C)cc1NC1=NC(C)(C)CS1,outcome,[1],inactive
same,outcome,[2],inactive
same,outcome,[3],inactive
same,outcome,[4],inactive
same,inhibition,[5],89% (active)
same,inhibition,[6],42% (active)
same,outcome,[7],inactive
same,outcome,[8],inactive
same,outcome,[10],inactive
same,outcome,[11],inactive
same,outcome,[12],inactive
same,outcome,[13],inactive
same,outcome,[14],inactive
same,outcome,[15],inactive
same,outcome,[16],inactive
same,outcome,[17],inactive
CCN1CCN(Cc2cc(Br)ccc2O)CC1,outcome,[1],inactive
same,outcome,[2],inactive
same,potentiation,[3],19% (active)
same,potentiation,[4],22% (active)
same,outcome,[5],inactive
same,outcome,[6],inactive
same,outcome,[7],inactive
same,outcome,[9],inactive
same,outcome,[10],inactive
same,outcome,[11],inactive
same,outcome,[12],inactive
same,outcome,[13],inactive
same,outcome,[14],inactive
same,potentiation,[15],16.8% (active)
same,outcome,[16],inactive
same,outcome,[17],inactive
CCOC(=O)C(O)(c1ccc(NC(=S)NC(=O)c2ccc(Cl)cc2Cl)c(C)c1)C(F)(F)F (configuration not stated),outcome,[1],inactive
same,outcome,[2],inactive
same,outcome,[3],inactive
same,potentiation,[4],31% (active)
same,outcome,[5],inactive
same,outcome,[6],inactive
same,outcome,[7],inactive
same,outcome,[9],inactive
same,outcome,[10],inactive
same,outcome,[11],inactive
same,outcome,[12],inactive
same,outcome,[13],inactive
same,outcome,[14],inactive
same,potentiation,[15],28.1% (active)
same,outcome,[16],inactive
same,outcome,[17],inactive
CCCCN1C(=O)NC(=O)C2(Cc3c(nc4c(C)cccn4c3=O)N3CCc4ccccc4C32)C1=O (configuration not stated),outcome,[1],inactive
same,outcome,[2],inactive
same,outcome,[3],inactive
same,potentiation,[4],23% (active)
same,outcome,[5],inactive
same,outcome,[6],inactive
same,outcome,[7],inactive
same,outcome,[8],inactive
same,outcome,[9],inactive
same,outcome,[10],inactive [setting not given]
same,outcome,[11],inactive
same,outcome,[12],inactive [setting not given]
same,outcome,[13],inactive
same,outcome,[14],inactive [setting not given]
same,potentiation,[15],37.1% [active compounds read high] (active)
same,outcome,[16],inactive
same,outcome,[17],inactive [setting not given]
